Screen size: about 310,000 compounds; about 14,000 (4.5%) showed an effect of 50% or more. Effects have a minus sign here. Only a selection was taken, and strong results are over-represented in it overall.
The compounds below were run against human ether-à-go-go-related gene (hERG) potassium channel (human, UniProt Q12809) (assay: primary screen, population patch clamp on CHO cells stably expressing hERG; higher = less effect of the substance).
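Further: peak tail current of the secondary pulse compared with the same well before compound.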

Chain of human ether-à-go-go-related gene (hERG) potassium channel (Q12809 whole entry, looked up): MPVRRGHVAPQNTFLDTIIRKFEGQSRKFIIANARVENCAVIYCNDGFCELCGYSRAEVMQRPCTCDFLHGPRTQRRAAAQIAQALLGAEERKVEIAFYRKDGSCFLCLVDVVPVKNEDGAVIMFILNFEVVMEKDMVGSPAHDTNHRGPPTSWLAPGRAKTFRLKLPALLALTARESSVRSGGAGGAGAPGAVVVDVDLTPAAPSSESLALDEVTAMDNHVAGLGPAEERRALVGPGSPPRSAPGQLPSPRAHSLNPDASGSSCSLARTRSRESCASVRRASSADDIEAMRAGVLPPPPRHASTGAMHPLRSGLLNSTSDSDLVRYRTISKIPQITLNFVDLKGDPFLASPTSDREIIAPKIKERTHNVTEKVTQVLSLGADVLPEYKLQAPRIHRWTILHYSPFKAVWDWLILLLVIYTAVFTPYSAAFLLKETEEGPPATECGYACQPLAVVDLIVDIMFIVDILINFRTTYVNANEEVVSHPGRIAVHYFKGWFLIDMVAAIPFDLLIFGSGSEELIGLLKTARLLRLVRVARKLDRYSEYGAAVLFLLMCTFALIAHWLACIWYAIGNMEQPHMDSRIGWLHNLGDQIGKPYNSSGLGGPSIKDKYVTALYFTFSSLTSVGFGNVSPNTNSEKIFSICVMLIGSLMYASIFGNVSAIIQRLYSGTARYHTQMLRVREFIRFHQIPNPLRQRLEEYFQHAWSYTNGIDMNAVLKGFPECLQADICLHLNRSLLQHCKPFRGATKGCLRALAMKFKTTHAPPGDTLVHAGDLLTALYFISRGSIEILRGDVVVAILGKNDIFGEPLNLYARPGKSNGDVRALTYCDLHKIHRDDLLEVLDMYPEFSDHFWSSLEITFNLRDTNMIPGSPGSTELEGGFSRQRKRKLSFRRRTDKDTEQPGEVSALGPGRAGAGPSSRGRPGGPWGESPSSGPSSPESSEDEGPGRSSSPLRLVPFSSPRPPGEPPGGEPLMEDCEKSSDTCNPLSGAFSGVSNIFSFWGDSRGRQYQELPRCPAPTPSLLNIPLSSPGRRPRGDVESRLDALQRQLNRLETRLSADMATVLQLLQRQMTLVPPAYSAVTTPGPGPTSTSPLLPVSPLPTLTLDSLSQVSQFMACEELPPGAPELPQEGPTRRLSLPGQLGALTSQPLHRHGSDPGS

Compound	hERG current change (%, negative = inhibition) at 10uM [%]
CCOC(=O)C1CCC(CNCc2ccccc2C)CC1.Cl (stereo not drawn)	-24.4
O=C(CCCSc1nc2ccccc2[nH]1)Nc1nnc(C2CC2)s1	-1.62
CCOC(=O)c1c(NC(=O)c2ccc(Cl)cc2)csc1C	-0.689
Cc1cccc(N2CCN(C(=O)C3CCC(=O)N(C4CC4)C3)CC2)c1C (stereo not drawn)	0.967
CC(=O)Nc1ccc(C(=O)NNC(=O)c2ccccc2-n2cccc2)cc1	6.54
CCN1CCN(c2oc(-c3ccc([N+](=O)[O-])cc3)nc2C#N)CC1	-53.1
Cl.O=C(CN1CCN(C2CCCCC2)CC1)Nc1ccccc1-c1ccccc1	-70.1
CCN1/C(=C2\SC(=S)N(Cc3ccccc3)C2=O)Sc2ccccc21	13.6
Cc1ccc(CSc2nc3ccccc3c(=O)n2CCCC(=O)NCc2ccco2)cc1	-2.71
COCCN(CC(=O)Nc1cccc(C)c1C)C(=O)c1ccc2ccccc2n1	-0.121
CCN(CC)S(=O)(=O)c1cccc(NC(=O)c2ccc(Br)cc2)c1	4.07
Cc1oc2c(c(C)cc3oc(=O)c(CC(=O)NCCCN4CCCC4=O)c(C)c32)c1C	-0.519
C=CCn1cnc2scc(-c3ccc(C)cc3)c2c1=O	-10.4
COc1ccccc1N1CCN(C(=O)c2ccccc2Oc2ccccc2)CC1	-25.7
COc1ccc(C(=O)NC2CC3CCCC(C2)N3CC(C)C)cc1 (stereo not drawn)	-34.7
CC(CCc1ccccc1)OS(N)(=O)=O (stereo not drawn)	8.74
Cc1ccc(C)c(-n2c(SCC(=O)NCC3CCCO3)nnc2-c2ccoc2C)c1 (stereo not drawn)	6.82
Cc1ccc2cc(C)c3nnc(SCC(=O)Nc4nc5c(s4)CCCC5)n3c2c1C	-53.8
COc1ccc(-n2c(-c3ccccc3)nnc2-c2ccc(Cl)cc2)cc1	4.96
N#Cc1ccc(OCC(O)CS(=O)(=O)c2ccccc2)cc1 (stereo not drawn)	-21
O=C(O)C(=O)O.OCCN(Cc1ccccc1)Cc1ccccc1O	5.17
O=C1CC(N2CCCCC2)C(=O)N1c1ccccc1 (stereo not drawn)	-3.42
CC(=O)N1c2c(cc(Br)cc2S(=O)(=O)NCc2ccc(C)cc2)CC1C (stereo not drawn)	-59.5
CC1(C)CC(=O)c2cc(OCC(=O)NCCCN3CCN(c4ccccc4F)CC3)ccc2O1	-47.4
CSc1ccc(C(=O)N2CCC(CCC(=O)NC3CC3)CC2)cc1	-30.8
COc1ccc(CN2CCN(C(=O)c3cccc(OC)c3OC)CC2)cc1OC.O=C(O)C(=O)O	5.63

Compound	hERG current change (%, negative = inhibition) at 10uM [%]
COc1ccc(S(=O)(=O)Nc2ccc(S(=O)(=O)Nc3nccs3)cc2)cc1	19.9
N=c1c(-c2nc3ccccc3[nH]2)cc(C(=O)c2ccco2)nn1-c1ccccc1	-59.5
O=C(NCC1CCN(Cc2ccccc2Cl)CC1)Nc1cccc(Cl)c1	-72
CC(=O)N1CCc2cc(S(=O)(=O)NC(Cc3ccccc3)C(=O)NCCN3CCCCC3C)ccc21 (stereo not drawn)	5.72
CCC(=O)Nc1cc(Cl)ccc1N1CCN(C(=O)CC)CC1	-24.9
COc1ccccc1CNC(=O)c1cc2c(s1)CS(=O)(=O)C2	10.3
COCCn1c(SCC(=O)NCc2ccccc2)nnc1-c1ccco1	5.7
CC(C)Cn1c(N)c(C(=O)COC(=O)c2ccccc2F)c(=O)n(C)c1=O	-14.7
CCC(C)N=CC1=C(O)CC(c2ccccc2)CC1=O (stereo not drawn)	-4.11
O=C(c1ccc(CS(=O)(=O)c2ccc(Br)cc2)o1)N1CCN(c2ccc(F)cc2)CC1	6.91
CCCN1CCN(C2CCCCC2NS(=O)(=O)c2ccccc2)CC1 (stereo not drawn)	-44.7
COCCNS(=O)(=O)c1ccc(SC)cc1	10.2
COc1ccc(CCN(C)CC(=O)Nc2ccc(F)c(Cl)c2)cc1OC	-35.3
O=C(Nc1cccc(S(=O)(=O)N2CCCCCC2)c1)C1CCN(C(=O)c2ccc(Cl)cc2)CC1	-41.9
O=C1C=C(NCc2ccc3c(c2)OCO3)CC(c2ccccc2)C1 (stereo not drawn)	-76.9
COc1ccccc1C(=O)NCCC(=O)NCC(c1ccccc1OC)N1CCCC1 (stereo not drawn)	29.8
Cn1c(SCC(=O)N/N=C/C=C/c2ccccc2[N+](=O)[O-])nc2ccccc21	-1.36
Cc1ccc2c(c1)N(C(=O)CCC(=O)N1CCN(c3ccccn3)CC1)CCO2	-52.2
O=C(Cn1nnc(-c2ccc(CN3CCOCC3)cc2)n1)NC1CCCCC1	-12.4
COc1ccc(C(C)=O)cc1CN1CC=C(c2ccccc2)CC1	-17
COc1cc(CCC(=O)N2CCN(c3cccc(C)c3C)CC2)cc(OC)c1OC	-2.88
Cc1csc(NC(=O)CSc2nccn2Cc2ccco2)n1	4.55
O=C(Nc1ccc(-c2csc(-c3ccccc3)n2)cc1)c1ccccc1	16.9
COc1ccc(NC(C)=O)cc1NC(=O)CN1CCN(CC(=O)Nc2ccccc2Cl)CC1	-53.3
CCN1CCN(CCOCCOc2ccccc2)CC1.O=C(O)C(=O)O	10.8
Cc1sc2nc3c4ccccc4c(NCc4ccco4)nn3c(=O)c2c1C	-56.6

Compound	hERG current change (%, negative = inhibition) at 10uM [%]
COc1ccc(CCn2c(C(C)C)nc3oc4ccccc4c(=O)c3c2=O)cc1	-75.3
O=C(c1ccc(COc2ccc(Br)cc2)o1)N1N=C(C(F)F)CC1(O)C(F)F (stereo not drawn)	2.57
Cc1cc(C)nc(N/N=C/c2c(CO)cnc(C)c2O)n1	-10.7
CCOc1ccc(CNC(=O)CCS(=O)(=O)Cc2cccc(Cl)c2)cc1OC	-12.1
CCOC(=O)C1(CCCc2ccccc2)CCN(C(=O)CCn2cnnn2)CC1	-56.6
Br.C=CCN1CCc2c(cc(O)c(O)c2Cl)C(c2ccccc2)C1 (stereo not drawn)	-41
Cc1c(C(=O)NCCSCc2ccc(F)cc2)cnn1-c1ccc(Cl)cc1	-34.6
CN(C)Cc1c(C(=O)N/N=C/C=C/c2ccccc2)nnn1-c1nonc1N	-24.9
CN1C(C(=O)NCC2CC2)CC2Cn3c(nc4ccccc43)C21 (stereo not drawn)	15.5
O=c1[nH]c(=O)n(-c2ccc(F)cc2)c(O)c1/C=C1\C=Nc2ccccc21	6.63
COc1ccc(/C=N/NC(=O)c2ccc(NC(=O)C3CCCCC3)cc2)cc1O	24.3
COc1cc(C(=O)NCCc2cn3ccc(C)cc3n2)cc(OC)c1OC	-27
O=C(CSc1nnc(CNc2ccc(F)cc2)o1)N1c2ccccc2Sc2ccccc21	11
Cc1ccc(CNC(=O)Cn2cnc(S(=O)(=O)N3CCC(C)CC3)c2)o1	-62.1
FC(F)Oc1ccc(NC(=S)NCc2ccccc2)cc1	-36.9
Nc1nc(SCC(=O)Nc2ccc(Oc3ccccc3)cc2)n[nH]1	-4.09
O=C(c1ccco1)N1CCN(C2CC(=O)N(c3ccc4c(c3)OCO4)C2=O)CC1 (stereo not drawn)	-16.8
CC(C)C(=O)NNC(=O)c1csc(CS(=O)(=O)c2ccc(Cl)cc2)n1	-1.62
CC1CC(C)CN(C(=O)c2ccncc2)C1 (stereo not drawn)	10.1
CCCCNC(=O)Cn1nc(-c2ccc(C)cc2)ccc1=O	-1.13
Cc1cccc(Cn2c(C(C)O)nc3ccccc32)c1 (stereo not drawn)	5.37
O=C(c1cccc(Cl)c1)N1CCN(c2ccc(N3CCOCC3)nn2)CC1	-34.8
O=C(COC(=O)c1ccccc1F)Nc1cc(S(=O)(=O)N2CCOCC2)ccc1N1CCCC1	-13.5
CCN(CC)CCn1c(SCC(=O)Nc2cccc(OC)c2)nc2c(sc3ccccc32)c1=O	-69.2
COc1cccc(C(=O)Nc2cc(NC(=O)c3cccs3)ccc2C)c1OC	-14
CCS(=O)(=O)N1CCN=C1SCc1cccc(F)c1	14.7
